Results on 97 compounds are retold here after PubChem BioAssay AID1851 (National Center for Advancing Translational Sciences (NCATS), 2009).

Hit rate of the full screen: of about 16,000 compounds, about 2,600 (16%) were called active. Roughly 20% stayed inconclusive and do not appear here. Calls come from the whole dose curve; as a rule, active = well fitted curve in the direction sought with a large enough effect; inconclusive = small, poorly fitted or top-dose-only effect, or effect the other way; inactive = no such curve, though single readings can be large or run the other way. Only a sample is shown. A structure can be active in one record and inactive in another.
% is set by controls: 0 for no effect and ±100 for the full control effect.

Chain of Cytochrome P450 2D6 (Homo sapiens) (P10635 whole entry, looked up): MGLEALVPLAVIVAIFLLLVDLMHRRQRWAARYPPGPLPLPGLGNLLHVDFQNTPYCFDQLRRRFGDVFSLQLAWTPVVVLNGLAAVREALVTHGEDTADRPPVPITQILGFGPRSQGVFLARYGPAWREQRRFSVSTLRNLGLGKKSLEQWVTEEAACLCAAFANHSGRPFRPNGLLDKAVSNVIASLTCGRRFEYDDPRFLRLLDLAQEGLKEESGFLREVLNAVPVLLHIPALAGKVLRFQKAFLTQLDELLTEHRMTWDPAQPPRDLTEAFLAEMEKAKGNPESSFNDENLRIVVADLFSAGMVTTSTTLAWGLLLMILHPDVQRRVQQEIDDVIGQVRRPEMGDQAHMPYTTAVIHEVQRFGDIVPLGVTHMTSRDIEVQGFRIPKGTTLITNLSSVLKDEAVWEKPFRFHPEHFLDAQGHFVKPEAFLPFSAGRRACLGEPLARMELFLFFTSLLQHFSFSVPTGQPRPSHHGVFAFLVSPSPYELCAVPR

The experiment has as its target Cytochrome P450 2D6 (Homo sapiens) (UniProt P10635). Put plainly: Cytochrome panel assay with activity outcomes. The following applies: recombinant CYP, pro-luciferin dealkylation, luminescence, p450-cyp2d6; series mostly up to 57.1 µM.
As for `C=C1C(=O)O[C@@H]2[C@@H]1CC/C(C)=C\CC[C@@]1(C)O[C@H]21`, the AC50 result was “inactive”.
In the case of `C[C@@H](CNC(N)=O)NC(N)=O`, the activity, negative = inhibition was -3.67% [at 11.4 µM] (inactive).
Consider `CCCC(C(=O)Nc1nccs1)c1ccccc1` (configuration not stated), for which the AC50 was 25.1 µM (active).
Regarding `OCCN1CCN(CCOc2cccc(Cl)c2)CC1`, the AC50 was 5.01 µM (active).
For the compound `COc1ccccc1CN1CCC2(CC1)CCN(C(=O)c1cccn1C)CC2`, the AC50 is 3.98 µM (active).
With `Cc1cccc(NC(=O)c2cccc(N3C(=O)C4C5CCC(C5)C4C3=O)c2)c1C` (configuration not stated), the AC50 entry is “inactive”.
Still for that read-out and setting: under `O=C(c1cc(C(F)(F)F)cc(C(F)(F)F)c1)N1CCC[C@@]2(CCN(Cc3nccs3)C2)C1` stands “inactive”; under `NCCCCNCCCN`, “inactive”.
Regarding `COc1ccc2c3c([nH]c2c1)[C@@H]1C[C@@H]2[C@@H](C[C@H](O)[C@H](OC)[C@H]2C(=O)O)CN1CC3`, the AC50 entry is “inactive”.
`O=C(c1cccc(F)c1)N1CCC2(CC1)CCN(c1ccccc1)CC2`: the AC50 result is “inactive”.
Same read-out and setting: under `NC(=NCc1ccc(Cl)c(Cl)c1)NC(=O)c1nc(Cl)c(N)nc1N` stands 12.6 µM (active).
With `Cc1cc(C(=O)OCC(=O)NCCC(C)C)c2ccccc2n1`, the AC50 result is “inactive”.
`CCOC(=O)Cc1csc(NC(=O)c2c(-c3c(Cl)cccc3Cl)noc2C)n1`: the AC50 entry was “inactive”.
The same measure, in the same setting: next, `Cc1cccc(C)c1NC(=S)NC(=O)CCc1ccccc1`: “inactive”; `CCOC(=O)CC(=O)CSc1nc(-c2ccccc2)cc(-c2ccc(Cl)cc2)c1C#N`: “inactive”; `Cc1cc(NC(=O)CCC(=O)N(CC2CCCO2)C(C(=O)NC2CCCC2)c2cccnc2)no1` (configuration not stated): “inactive”.
On the same count and under the same terms, next, `COc1cc(/C=N/NC(=O)c2cccnc2)ccc1OC(=O)c1ccco1`: “inactive”; `CC1=C(C(N)=O)C(c2ccccn2)n2nc(SCc3ccccc3Cl)nc2N1` (configuration not stated): “inactive”; `O=c1cnc2cnc(Oc3ccccc3)nc2n1CCc1ccccc1`: “inactive”.
On the same count and under the same terms, under `COC(=O)[C@H](Cc1ccccc1)NC(=O)N1CCN(Cc2ccccc2)CC1` stands 11.2 µM (active); under `CS(=O)(=O)N1CCC2(CCN(C(=O)Nc3cccc(C#N)c3)CC2)CC1`, “inactive”.
For the compound `CCOC(=O)c1ccc(S(=O)(=O)N2CCN(C)CC2)cc1`, the AC50 result was “inactive”.
For the compound `Cc1ccc(/C(C#N)=C/c2cccc([N+](=O)[O-])c2)cc1`, the activity, negative = inhibition was 8% [at 11.4 µM] (inactive).
Regarding `CN(C)CN1C(=O)S/C(=C2/C(=O)N(CN(C)C)c3ccccc32)C1=O`, the activity, negative = inhibition was -3.13% [at 11.4 µM] (inactive).
Turning to `CN(C)c1ncc2nc(-c3ccccc3)c(=O)n(CCc3ccccc3)c2n1`, the AC50 result is “inactive”.
`CC(C)NC(=O)c1ccccc1NC(=O)/C=C/c1ccc([N+](=O)[O-])cc1`: the AC50 entry was “inactive”.
For `COc1ccc(NC(=S)N2CCN(C/C=C/c3ccccc3)CC2)cc1OC`, the AC50 entry was “inactive”.
Regarding `CC(=O)OCC(=O)[C@@]1(O)[C@H](C)C[C@@H]2[C@H]3CCC4=CC(=O)C=C[C@]4(C)[C@]3(F)[C@@H](O)C[C@@]21C`, the AC50 result was “inactive”.
Turning to `CCOc1ccc(-n2c(=O)[nH]cc(C(=O)N3CCCc4ccccc43)c2=O)cc1`, the AC50 result is “inactive”.
Same read-out and setting: under `Cc1cccc(Oc2ncnc3onc(C)c23)c1C` stands “inactive”; under `C[C@@H](C(=O)Nc1ccc2ccccc2c1)[C@@H]1C[C@@]1(C)[C@@H](NC(=O)Oc1ccc(F)cc1)c1ccccc1`, “inactive”; under `CC(NC(=O)C1(C)CC1(Br)Br)C(C)(C)C` (configuration not stated), “inactive”.
On the same count and under the same terms, next, `CCc1ccc(N2CC(C)Cn3c2nc2c3c(=O)n(CCN3CCOCC3)c(=O)n2C)cc1` (configuration not stated): “inactive”.
On to `COc1ccc(-c2coc3cc(OC)cc(O)c3c2=O)cc1`, for which the AC50 was 0.0355 µM (active).
Still for that read-out and setting: next, `CC(C)c1cccc2nc3c(c([Si](C)(C)C(C)(C)C)c12)Cn1c-3cccc1=O`: “inactive”; `Cc1noc2ncnc(Oc3ccc4ccccc4c3)c12`: “inactive”; `CCn1c(SCC(=O)Nc2nc3ccc(C)cc3s2)nc2c(c1=O)SC(C)C2` (configuration not stated): “inactive”.
The same measure, in the same setting: next, `COCC(=O)N1CCC2(CC1)CN(C(=O)Nc1cccc(F)c1)C2`: “inactive”; `COc1n[nH]c2nncnc12`: “inactive”.
Same read-out and setting: under `COc1ccc(N(C)C(=O)c2ccc3nc(-c4ccccc4)c(-c4ccccc4)nc3c2)cc1` stands “inactive”; under `CC(C)(Oc1ccc(Cl)cc1)C(=O)Nc1ccncc1`, 0.0316 µM (active).
Take `COc1ccc2[nH]cc(CCNc3ncnc4ccc(-c5ccccc5OC)cc34)c2c1`: the AC50 is 3.98 µM (active).
Turning to `CCn1nc(C(=O)Nc2ccccc2C)c(Cl)c1Cl`, the AC50 entry is “inactive”.
On the same count and under the same terms, next, `Cc1cc(=O)oc(C)c1C(=O)NCc1ccccn1`: “inactive”.
For the compound `O=c1oc(-c2cccs2)nc2ccc(Br)cc12`, the AC50 result was “inactive”.
As for `CCOC(=O)Nc1nc(-c2ccccc2)c(C)s1`, the activity, negative = inhibition is 1.52% [at 11.4 µM] (inactive).
As to `Cc1cccc(C)c1OC1(c2ccccc2)OC(=O)c2ccccc21` (configuration not stated), the AC50 result is “inactive”.
Still for that read-out and setting: next, `COc1cccc(Cn2nnc3c(=O)[nH]c(C4CCCN(C(=O)c5ccccc5Cl)C4)nc32)c1` (configuration not stated): 15.8 µM (active); `CCc1cc(C(=O)OC)c(NC(=O)CCCC(=O)O)s1`: “inactive”; `O=C(c1cc(C(F)(F)F)cc(C(F)(F)F)c1)N1CCC[C@@]2(CCN(c3ccccc3)C2)C1`: “inactive”.
Same read-out and setting: next, `CCOC(=O)Cc1csc(NC(=O)c2ccc(Cl)nc2)n1`: “inactive”; `CCN(CC)C(=O)C1CC(=O)N(c2ccc(OC)cc2)C1c1ccc(OC)cc1` (configuration not stated): “inactive”.
The same measure, in the same setting: under `CN1CCC(=C2c3ccccc3Sc3ccccc32)CC1` stands 3.98 µM (active); under `CCOC(=O)c1c(-c2ccc(OC)cc2)csc1NC(=O)CCN1C(=O)c2ccccc2C1=O`, “inactive”.
In the case of `Cc1cc(C2(c3cc(C)c(O)c(C(=O)O)c3)OS(=O)(=O)c3ccccc32)cc(C(=O)O)c1O`, the activity, negative = inhibition is 5.11% [at 11.4 µM] (inactive).
`CCCc1nn(-c2ccccc2)c2c1C(c1cccs1)C(C#N)=C(N)O2` (configuration not stated): the AC50 result was “inactive”.
Take `COc1cc(/C=C/C(=O)O)cc(S(=O)(=O)NCCCO)c1OC`: the AC50 entry is “inactive”.
The same measure, in the same setting: next, `COc1ccc(-c2nc3cnc(Oc4cccc(Cl)c4)nc3n(C[C@H]3CCCO3)c2=O)cc1`: “inactive”; `COc1ccc(OC)c(NC(=O)C(CC(=O)O)NCc2ccco2)c1` (configuration not stated): “inactive”.
For `O=C(Nc1cc(C(=O)Nc2ccc(S(=O)(=O)O)cc2S(=O)(=O)O)cc(C(=O)Nc2ccc(S(=O)(=O)O)cc2S(=O)(=O)O)c1)Nc1cc(C(=O)Nc2ccc(S(=O)(=O)O)cc2S(=O)(=O)O)cc(C(=O)Nc2ccc(S(=O)(=O)O)cc2S(=O)(=O)O)c1`, the AC50 result is “inactive”.
Still for that read-out and setting: under `CCOC(=O)c1c(NC(=O)CCC(=O)N2CCOCC2)sc2c1CC(C)(C)OC2` stands “inactive”; under `c1ccc(Nc2ncncc2-c2ccc3c(c2)OCO3)cc1`, 12.6 µM (active).
On the same count and under the same terms, next, `CCOc1ccccc1NC(=O)C1=C(C)NC(=O)NC1c1cccc(OC)c1OC` (configuration not stated): “inactive”.
The same measure, in the same setting: under `O=C(CCc1ccccc1)NNC(=O)c1ccco1` stands “inactive”; under `Cc1cnc(CNc2ncnc3ccc(-c4ccccc4CN(C)C)cc23)cn1`, 2.51 µM (active).
For the compound `O=C(Nc1ccc(S(=O)(=O)N2CCOCC2)cc1)c1ccc(CN2CCc3ccccc3C2)cc1`, the AC50 is 0.178 µM (active).
Take `O=C(NCCO)c1cc2c(s1)CCC2`: the AC50 entry is “inactive”.
In the case of `N[C@@H](Cc1ccnnc1)C(=O)O`, the activity, negative = inhibition is -0.458% [at 11.4 µM] (inactive).
Turning to `Cn1cccc1C(=O)N1CCC2(CCCN(Cc3ccncc3)C2)CC1`, the AC50 is 7.94 µM (active).
For the compound `CCN1C(=O)[C@H]2[C@H]3[C@H](O)[C@H](O)C/C(=N/OC[C@@H](O)[C@H]4O[C@H]5OC(C)(C)O[C@H]5[C@@H]4O)[C@@H]3CC[C@@H]2C1=O`, the activity, negative = inhibition is 7.29% [at 11.4 µM] (inactive).
As to `CC(=O)c1cc2ccccc2oc1=O`, the activity, negative = inhibition was -7.3% [at 25.6 µM] (inactive).
In the case of `CC(C)=C[C@H]1[C@@H](C(=O)Oc2ccccc2C(C)C)C1(C)C`, the activity, negative = inhibition was 0.868% [at 11.4 µM] (inactive).
Regarding `CCOC(=O)c1c(C(C)(C)C)oc2ccc(O)cc12`, the AC50 was 14.1 µM (active).
Same read-out and setting: under `O=c1c(-c2ccc(F)c(F)c2)nc2cncnc2n1-c1ccccc1` stands “inactive”; under `COCCN(C(=O)Nc1ccc(OC)cc1OC)C1CCN(C(C)=O)CC1`, “inactive”; under `O=C(CC1CCCCC1)N1CCC(c2nc(-c3ccc(S(=O)(=O)N4CCCC4)cc3)no2)CC1`, “inactive”.
Take `O=C(Nc1ccccc1)N1CCCC2(CCN(C(=O)c3cnccn3)CC2)C1`: the AC50 result is “inactive”.
`Cc1cc(Cl)ccc1OCC(=O)Nc1nc(N)nc(N)n1`: the activity, negative = inhibition was 14% [at 11.4 µM] (inactive).
As for `COc1ccc2[nH]cc(CCNc3ccnc(-c4ccccc4C)n3)c2c1`, the AC50 was 2.51 µM (active).
Turning to `CN(CCO)c1nc(N)c2c(N)nc3c(c2c1C#N)CC(=O)N3C1CCCC1`, the AC50 result is “inactive”.
Same read-out and setting: under `CCC(=O)NNc1cc(=O)c2c(=O)n(C)c(=O)n(C)c2[nH]1` stands “inactive”.
`O=C(O)C1CC2(C1)CC(C(=O)O)C2` (configuration not stated): the activity, negative = inhibition is 10.8% [at 11.4 µM] (inactive).
With `CN(C)C(=O)c1ccc(-c2ccc3ncnc(N4CCNCC4)c3c2)cc1`, the AC50 result is “inactive”.
In the case of `O=C(Nc1ncn[nH]1)c1ccc([N+](=O)[O-])cc1[N+](=O)[O-]`, the AC50 result is “inactive”.
Same read-out and setting: next, `COc1ccccc1N1CCN(CCCCNC(=O)c2ccc(-c3ccc(C(C)=O)cc3)cc2)CC1`: “inactive”; `O=C(CSCc1c(Cl)cccc1Cl)NCc1cccnc1`: 15.8 µM (active); `CCOc1cc(CN2CCN(c3ccc(C(C)=O)cc3)CC2)ccc1OC`: “inactive”.
`N[C@@H](C(=O)O)c1ccc(C(=O)O)c(C(=O)O)c1`: the AC50 is 7.94 µM (active) and inactive.
Take `NS(=O)(=O)c1cc(Cl)c(Cl)c(S(N)(=O)=O)c1`: the AC50 entry is “inactive”.
As for `O=C(Cn1ccc([N+](=O)[O-])n1)NCc1cccs1`, the AC50 entry was “inactive”.
The same measure, in the same setting: next, `Cc1cc2nc(C)n(CCCN)c2cc1C`: “inactive”; `COc1ccc(NC(=O)N2CCCC3(CCN(C(=O)c4ccco4)CC3)C2)cc1`: “inactive”; `CS(=O)(=O)N1CCC[C@@]2(CCN(c3ccccn3)C2)C1`: “inactive”.
As to `C=CC1=C(C(=O)O)N2C(=O)[C@@H](NC(=O)/C(=N\OCC(=O)O)c3csc(N)n3)[C@@H]2SC1`, the activity, negative = inhibition is -1.18% [at 25.6 µM] (inactive).
Still for that read-out and setting: next, `OCCNc1ncnc2nc[nH]c12`: -4.05% [at 11.4 µM] (inactive).
Consider `CCc1cc2c(nc1CC)CCN(CC/C(C)=N/O[C@@H](C)c1cc(-c3c(C)cc(C)cc3C)no1)C2`, for which the activity, negative = inhibition is -13.3% [at 11.4 µM] (inactive).
With `COC(=O)c1nn(-c2ccccc2)c(-c2ccccc2)c1C(=O)c1ccccc1`, the AC50 result was “inactive”.

As a reminder, the AC50 is the midpoint of the concentration-response curve, whichever way the signal moves.
